In ChEMBL document CHEMBL1157539, “Thousands of chemical starting points for antimalarial lead identification” (Nature, 2010):

What was measured:
Assay type in all cases: functional
[1] = test system: Plasmodium falciparum; assay: GSK_TCMDC: Inhibition of Plasmodium falciparum 3D7 in whole red blood cells, using parasite LDH activity as an index of growth. Test compounds present at 2uM
[2] = test system: Plasmodium falciparum; assay: GSK_TCMDC: Inhibition of Plasmodium falciparum Dd2 in whole red blood cells, using parasite LDH activity as an index of growth. Test compounds present at 2uM
[3] = test system: HepG2; assay: GSK_TCMDC: Percent inhibition of human HepG2 cell line. Test compounds present at 10uM.

Row | Compound | Inhibition [1] [%] | Inhibition [2] [%] | Inhibition [3] [%]
1 | Fc1c(CNCC2CCN(CC3CCCCC3)CC2)cccc1C(F)(F)F.O=C(O)C(F)(F)F | 93 | 7 | 35
2 | O=C1COc2ccc(CNC3CCC(O)(CCc4ccnc5cc6c(cc45)OCCO6)CC3)nc2N1 (stereo not drawn) | 92 | 0 | 0
3 | CC1CC(NCCCNc2cc(=O)c3ccccc3[nH]2)c2cc(Cl)c(Cl)c(Cl)c21 (stereo not drawn) | 100 | 69 | 0
4 | CN(CCCNCc1ccc2ccccc2c1)CCCNCc1ccc2ccccc2c1.Cl | 100 | 79 | 100
5 | CN1CCC(C(=O)Nc2ccc(-c3ccc(-c4nc5cc(C(F)(F)F)ccc5[nH]4)s3)cc2)CC1 | 100 | 95 | 53
6 | CCOc1c(Br)cc(Cl)cc1CNCCCNc1nc2ccccc2[nH]1.Cl | 98 | 3 | 27
7 | Cc1cc(N)c2cc(NC(=O)c3cccc4ccccc34)ccc2n1.Cl | 98 | 13 | 18
8 | CN1CCN(c2ccnc3ccc(NC(=O)Nc4ccc5c(c4)CCCC5=O)cc23)CC1 | 100 | 90 | 8
9 | COc1ccc2nc(-c3ccccc3)cc(N/N=C/c3ccc([N+](=O)[O-])o3)c2c1 | 100 | 99 | 90
10 | CCCc1cc(N2CCC(N(CC)CC)C2)nc(Nc2ccc(OC)cc2)n1 (stereo not drawn) | 90 | 4 | 9
11 | CC(C)COc1ccc(Cl)cc1Cc1ccc(-c2nc3c(F)cccc3[nH]2)o1 | 98 | 47 | 15
12 | O=C(Nc1ccc(F)cc1)NC1CCN(c2ccnc3ccccc23)C1.O=C(O)C(F)(F)F (stereo not drawn) | 92 | 2 | 9
13 | O=C(O[C@@H]1CN[C@H](C#Cc2cc3c(Nc4ccc5c(cnn5Cc5ccccc5)c4)ncnc3s2)C1)N1CCCC1 | 99 | 87 | 8
14 | CN1CCN(c2cccc(-c3nnc(-c4ccc(OCC(=O)NCc5cccc(C(F)(F)F)c5)c([N+](=O)[O-])c4)o3)c2)CC1 | 90 | 72 | 25
15 | O=C(O)C(F)(F)F.O=c1[nH]c2ccc(Nc3nccc(NCCc4ccccc4)n3)cc2[nH]1 | 100 | 6 | 0
16 | COc1ccc(CNCCc2cccs2)cc1-c1ccc(OC)c(S(=O)(=O)NCCN2CCCC2)c1.O=C(O)C(F)(F)F | 96 | 19 | 16
17 | CCOC(=O)C1=C(C)NC2=C(C(=O)C(C(=O)OC)C(C)C2)C1c1cc(Br)c(OCC)c(OC)c1 (stereo not drawn) | 100 | 99 | 8
18 | O=C(Nc1ccc(Cn2ncc(N3CCCNCC3)c(Cl)c2=O)cc1)Nc1cc(Cl)cc(Cl)c1.O=C(O)C(F)(F)F | 91 | 17 | 3
19 | Cc1ccc(Nc2nc3cc(N(C)c4ccnc(Nc5cccc(CCS(C)(=O)=O)c5)n4)ccc3n2C)cc1.O=C(O)C(F)(F)F | 99 | 73 | 78
20 | COc1ccc(NC(=O)C2c3ccccc3C(=O)N(CC(C)C)C2c2cccs2)cc1OC (stereo not drawn) | 100 | 98 | 6
21 | CC(C)n1ncc2c(C(=O)N3CCCCCC3)cc(-c3ccccc3)nc21 | 97 | 42 | 0
22 | O=C(/C=C/c1ccc(Cl)cc1)NCCCCCN1CCCC(C(=O)Nc2ccc(F)c(Cl)c2)C1 (stereo not drawn) | 94 | 6 | 27
23 | CC(=O)Nc1ccc(OCCN(Cc2ccccc2OC(F)(F)F)c2ccc(C(F)(F)F)c(C#N)c2)c(Cl)c1 | 96 | 96 | 8
24 | CC(C)c1ccc(CN2CCC(CNC(=O)c3cc(-c4ccccc4F)cs3)C2)cc1.O=C(O)C(F)(F)F (stereo not drawn) | 100 | 29 | 32
25 | O=C(Cn1cc(C=C2SC(=NC3CCCC3)N(C3CCCC3)C2=O)c2ccccc21)N1CCCC1 | 100 | 100 | 5
26 | CNC(=O)CC(=O)NCCc1ccc(Cl)cc1 | 99 | 1 | 0
